# Measured values: the supplement of paper PMC7156485
# ± gives the standard deviation of the averaged measurements.
# Test system: HCC1569
# Test: cell number relative to DMSO (% of DMSO); higher = more cells (less growth inhibition / toxicity)
# Details: concentration: 10 µM; 24 h
# Method in brief: (§1)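 Compounds were applied at 10 µM for 24 h at 37 °C, in triplicate, to HCC1569 and TDF cells. The cells were then fixed and stained for H1.0, and nuclei were counterstained with DAPI. Nuclear H1.0 intensity or cell number is reported relative to the plate control as a percent, taking the median of replicates. Smoothing for positional effects was applied to HCC1569 values only.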
# 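Further: TDF denotes transformed human dermal fibroblasts of mesenchymal origin.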
row,SMILES,cell number
1,COc1ccccc1OCC(O)CO (configuration not stated) [Guaifenesin],102
2,Cn1c(=O)c(-c2c(Cl)cccc2Cl)cc2cnc(Nc3ccc(N4CCOCC4)cc3)nc21,52.7
3,CC(F)(F)CN1CCOc2c(nn(-c3ccccc3Cl)c2-c2ccc(Cl)cc2)C1=O,104

# Test system: TDF
# Test: as above
# Details: concentration: 10 µM; 24 h
# Method in brief: as §1
row,SMILES,cell number
1,O=C(/C=C/c1cccnc1)NCCCCC1CCN(C(=O)c2ccccc2)CC1,107
2,CCC12CCCN3CCc4c(n(c5ccccc45)C(O)(C(=O)OC)C1)C32 (configuration not stated) [Vincamine],95.8
3,CC(C)NCC(O)COc1cccc2ccccc12 (stereo not drawn) [Propranolol S(-)],104
4,CCCCCCCCCCCCCCCC(O)C(CO)NC(C)=O (configuration not stated) [C2 Dihydroceramide],114
5,CCOC(=O)Oc1c(OC)cc(C(=O)OC2CC3CN4CCc5c([nH]c6cc(OC)ccc56)C4CC3C(C(=O)OC)C2OC)cc1OC (configuration not stated) [Syrosingopine],104
6,COc1ccc(CC[C@H]2CCC[C@@H](CCc3ccc(OC)cc3)N2C[C@@H](O)CO)cc1.Cl,103
7,CCCn1cnc2c1c(=O)n(CCCCC(C)=O)c(=O)n2C [Propentofylline],113
8,Cl.Cl.N=C(N)c1ccc(N)cc1 [4-Aminobenzamidine dihydrochloride],102
9,CN1C(C)(C)CCCC1(C)C.O=C(O)C(O)C(O)C(=O)O [Pempidine tartrate],94.9
10,CC#N.Nc1nc(Nc2ccc(S(N)(=O)=O)cc2)nn1C(=O)c1c(F)cccc1F [Aurora Kinase/Cdk Inhibitor],39.5
11,COC(=O)CCc1ccc(OCC(O)CNC(C)C)cc1 (configuration not stated) [Esmolol],95.1
12,O=C(O)/C=C/c1ccc(O)c(O)c1 [Caffeic acid],99.8 ± 4.1
13,OCc1cc(C(O)CNCCCCCCOCCCCc2ccccc2)ccc1O (configuration not stated) [Salmeterol],100
14,O=C1CCC(N2C(=O)c3ccccc3C2=O)C(=O)N1 (racemic),108
15,COc1cccc(/C=N/CC/N=C/c2cccc(OC)c2[O-])c1[O-].[Cl-].[Mn+2],98.1
16,CC(C)CC(NC(=O)C(O)C(N)Cc1ccccc1)C(=O)O.Cl (configuration not stated) [Bestatin hydrochloride],104
17,OCC1OC(Oc2ccc(O)cc2)C(O)C(O)C1O (configuration not stated) [Arbutin],101

row,SMILES,cell number
1,CC[N+](C)(C)Cc1ccccc1Br.Cc1ccc(S(=O)(=O)[O-])cc1 [Bretylium tosylate],80.2
2,CCNC(=O)C1OC(n2cnc3c(NCc4ccccc4)ncnc32)C(O)C1O (configuration not stated) [N6-Benzyl-5'-N-ethylcarboxamidoadenosine],57.3
3,Cl.NC(N)=NC(=O)Cc1c(Cl)cccc1Cl [Guanfacine.HCl],82.4
4,CCCn1c(=O)c2[nH]c(-c3ccc(OCC(=O)NCCN)cc3)nc2n(CCC)c1=O [Xanthine amine congener],104
5,CCCCCC=CCC=CCC=CCC=CCCCCCC(=O)O [Adrenic acid (22:4 n-6)],107
6,"CCCCCCCCCCCC=CC(C)(C)C=CCCCC(=O)O [7,7-Dimethyl-(5Z,8Z)-eicosadienoic acid]",101
7,CC(C)n1c(C=CC(O)CC(O)CC(=O)O)c(-c2ccc(F)cc2)c2ccccc21 (configuration not stated) [Fluvastatin],64.5
8,CCN(CC)C(=O)C(C#N)=Cc1cc(O)c(O)c([N+](=O)[O-])c1 [Entacapone],92
9,NC(=O)c1ncn(C2OC(CO)C(O)C2O)c1O (configuration not stated) [Mizoribine],99.2
10,CCCCCC=CCC=CCCCCCCCC(=O)NCC(=O)O [N-Linoleoylglycine],101
11,CCOc1cc2ncnc(Nc3cccc(Br)c3)c2cc1OCC [Compound 56],94
12,OC1c2ccccc2N=C2CCCN21 (configuration not stated) [Peganole],93.7
13,O=C(CCCN1CCC(O)(c2cccc(C(F)(F)F)c2)CC1)c1ccc(F)cc1 [Trifluperidol],95.7
14,Cc1nc2cc3nc(-c4cccs4)cnc3cc2n1C,96.2
15,O=C([O-])C=CC(O)c1ccc(Cl)cc1.[Na+] (configuration not stated),97.4
16,CCCCCCCCCC(=O)NC(CN1CCOCC1)C(O)c1ccccc1 (racemic),93.9
17,CC12C=CC(=O)C=C1CCC1C2C(=O)CC2(C)C1CCC2(O)C(=O)CO (configuration not stated) [Prednisone],106
